From PubChem BioAssay (NCI)
Compounds without any hit were thinned out: in the full panel of roughly 83,000, 20% have a hit.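 Single-concentration screen, 48 h exposure, 96-well plates. Endpoint: percent growth. Below 10 = active.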 A number with no mark means an inactive call. Active and inactive are the calls of the source.

Assays:
Experiment in all cases: NCI-60 one-dose screen, 48 h (100 = growth as untreated, 0 = no growth, -100 = all killed)
Details in all cases: 10 µM unless noted
[1] = test system: SK-MEL-2 melanoma
[2] = test system: EKVX NSCLC
[3] = test system: SN12C renal
[4] = test system: UO-31 renal
[5] = test system: TK-10 renal
[6] = test system: ACHN renal
[7] = test system: A498 renal
[8] = test system: CCRF-CEM leukemia
[9] = test system: MOLT-4 leukemia
[10] = test system: SR leukemia

Row | SMILES | growth [1] | growth [2] | growth [3] | growth [4] | growth [5] | growth [6] | growth [7] | growth [8] | growth [9] | growth [10]
1 | COc1cc(C2=NN(C(C)=O)C(c3cccc(Nc4ccnc5cc(C(F)(F)F)ccc45)c3)C2)cc(OC)c1OC (stereo not given) | 81.4% | 52.2% | 64.3% | 35.8% | 58.3% | 58.5% | 60.3% | 44% | 22.3% | 29%
2 | O=C(O)c1ccc(-n2cc(/C=N/Nc3ccc(Cl)cc3Cl)c(-c3ccccc3)n2)cc1 | 91.6% | 77% | 102% | 67.5% | 109% | 83% | 108% | 93.8% | 88.9% | 86.2%
3 | O=C(O)c1cn(C2CC2)c2cc(N3CCN(Cc4nnc(Nc5ccccc5)o4)CC3)c(F)cc2c1=O | 101% | 103% | 109% | 92.5% | 112% | 103% | 92.2% | 92% | 98.5% | 97.7%
4 | CCOC(=O)c1c(-c2ccc(O)cc2)c(C#N)c2c(C#N)c(N)nn2c1N | 44.9% | 71.6% | 81.7% | 69.9% | 82.8% | 88% | 34.9% | 35.7% | 23.7% | 22.3%
5 | O=C(CCl)N1CCCc2ccccc21 | 110% | 96.4% | 93.8% | 82.8% | 102% | 101% | 94.5% | 96.8% | 93.5% | 101%
6 | CCCCC(=O)Nc1c(C(=O)Nc2ccccc2)sc2nc3c(cc12)C(OC(=O)CCCC)CCC3 (stereo not given) | 93.8% | 91.9% | 96.9% | 89% | 98.2% | 115% | 64.7% | 69.8% | 75.9% | -10.6% (active)
7 | O=C(Nc1ccc2ncnc(Nc3ccc(F)c(Cl)c3)c2c1)c1ccccc1 | 87.5% | 61.2% | 71.2% | 63.3% | 36.8% | 37% | 67.6% | 98.6% | 63.4% | 66.7%
8 | COc1cc(/C=C/C(=O)c2cccs2)ccc1OCc1ccc(Cl)nc1 | 96.7% | 94.8% | 81.1% | 57.2% | 111% | 102% | 100% | 61.9% | 86.6% | 20.5%
9 | C=C1C(=O)O[C@H]2[C@H]1CC/C(COC(=O)NCC(=O)Nc1ccc(OC)c(C(N)=O)c1O)=C\CC[C@@]1(C)O[C@@H]21 | 77.5% | 85.1% | 37.9% | 82.7% | 47.2% | 75.3% | 86.4% | -15.8% (active) | 41.8% | 12.6%
10 | O=CN1N=C(c2ccc(Cl)cc2)CC1c1cccc(Nc2ccnc3cc(C(F)(F)F)ccc23)c1 (stereo not given) | 58% | 58.7% | 87.7% | 48.5% | 71% | 61.2% | 58.6% | 51.7% | 33.8% | 30%
11 | COc1ccc(OCC(=O)OC(C)C)cc1 | 109% | 99% | 96.8% | 89.6% | 92.9% | 108% | 92% | 112% | 91.1% | 91.9%
12 | COc1cc(C2=N/C(=C\c3cc4ccccc4nc3Oc3ccccc3)C(=O)N2C(=N)N)cc(OC)c1OC | 84.7% | 72.1% | 43.1% | 55.3% | 80.6% | 61.9% | 69% | 87.3% | 85.1% | 63.8%
13 | CCOC(=O)C1=C(C)n2nc(CC#N)c(C#N)c2NC1c1ccc(CC)cc1 (stereo not given) | 106% | 82.4% | 100% | 65.4% | 109% | 98.7% | 104% | 101% | 104% | 104%
14 | CC(C)NS(=O)(=O)c1cccc(-c2ccc3c4c(n(CCCN(C)C)c(=O)c3c2)-c2ccccc2C4=O)c1 | 101% | 105% | 97.2% | 91% | 114% | 82.4% | 83.3% | 1.51% (active) | 68.2% | -27% (active)
15 | NS(=O)(=O)c1ccc(N2Cc3cc(Cl)ccc3OC3=C2C(=O)N(CC2CCCCC2)C3=O)cc1 | -72.3% (active) | -65.1% (active) | -65.3% (active) | -84% (active) | -96.7% (active) | -100% (active) | -72.2% (active) | -38.8% (active) | -34.9% (active) | -43.4% (active)
16 | CCCS(=O)(=O)Nc1ccc(F)c(C(=O)c2c[nH]c3ncc(-c4ccc(OCCCC5CCCCN5)nc4)cc23)c1F (stereo not given) | 58.5% | 89.7% | 62.5% | 102% | 81.2% | 92.3% | 64.8% | 56.5% | 43.1% | 43.1%
17 | O=C(Nc1ccc2ncnc(Nc3cccc(C(F)(F)F)c3)c2c1)c1cccs1 | 90.7% | 32.5% | 68.5% | 51.1% | 47.4% | 47.4% | 18.9% | 37.2% | 17.6% | 33.8%
18 | Cc1nn(-c2ccc(-c3ccc(OC(F)(F)F)cc3)cc2)c2nc(-c3ccccc3)nc(N)c12 | 101% | 97.7% | 92.5% | 82.4% | 89.7% | 100% | 90.2% | 88.9% | 82.4% | 55.6%
19 | C#C[C@@]1(O)[C@@H](CO)O[C@@H](n2cc(Br)c3c(N)ncnc32)[C@@H]1O | -24.9% (active) | -23.8% (active) | -1.98% (active) | -78.3% (active) | -0.297% (active) | -5.98% (active) | -78.9% (active) | 3.84% (active) | -16.5% (active) | -1.01% (active)
20 | C=C1C(=O)O[C@H]2[C@H]1CC/C(C=Nc1c(N)cc(F)cc1Br)=C\CC[C@@]1(C)O[C@@H]21 | 86.7% | 75.2% | 76.1% | 53.5% | 81.7% | 63.4% | 119% | 7.71% (active) | 45.9% | 21.3%
21 | COc1ccc(C(=S)c2cc(OC)c(OC)c(OC)c2)cc1OC(=O)CCl | 41.9% | 71.8% | 34.6% | 45.5% | 65.2% | 41.9% | 16% | 14.3% | 15.3% | 11%
22 | CCOC(=O)C1CCN(S(=O)(=O)/N=C2/NC(=O)NC2=C(Cl)Cl)CC1 | -23.4% (active) | 67.4% | -35.1% (active) | 8.22% (active) | 33.1% | 14.2% | 23.9% | -53.4% (active) | -20.8% (active) | -11.4% (active)
23 | COc1ccc(Sc2[nH]c(C(C)=O)c3ccccc23)cc1 | 57.8% | 30.9% | 87.5% | 73.5% | 58.9% | 80.9% | -0.948% (active) | 39.6% | 48.5% | 8.36% (active)
24 | CCCCCCCCCCCCCC1=NCC[N+]1(CCO)Cc1ccccc1 (stereo not given) | -61.7% (active) | -79.5% (active) | -84.3% (active) | -86.1% (active) | -85.4% (active) | -98% (active) | 54.2% | -49.5% (active) | -58.1% (active) | -50.7% (active)
25 | CCOC(=O)NCCc1nc2c([nH]1)c(=O)n(C)c(=O)n2C | 101% | 99.7% | 101% | 83.3% | 100% | 110% | 105% | 101% | 115% | 119%
26 | Cc1cccc(C)c1NCc1nnc(-c2ccc(O)cc2)o1 | 104% | 90.6% | 102% | 85.5% | 104% | 98.6% | 107% | 94.8% | 108% | 119%
27 | CC(C)Cc1cc(CNC(=O)C2[C@H]3CN(C(=O)c4ccccc4)C[C@@H]23)nn1-c1ccccc1 (stereo not given in full) | 83.8% | 92.8% | 99.1% | 74.9% | 73.2% | 92.2% | 96.6% | 89.7% | 80.6% | 90.4%
